Only some compounds are listed: those with a hit (about 22% of all), similar ones and a draw of the others.
Cycloheximide cs: counter-screen hit for Shiga toxin inhibitors, cycloheximide; 12% of 300,000 active; max response, %; AID 2314; cell reporter, cycloheximide protein synthesis inhibition counterscreen; in the data active = max response mostly above about 13%, no sharp cut-off; inactive = mostly below about 14%; also: read at 38.3 µM for the half of the compounds with a filed dose; 0% is about no effect
LmPK inh: blocks Leishmania mexicana pyruvate kinase activity; Q27686; purified LmPK, Kinase-Glo ATP luminescence, 1 h; Potency, µM (doses to about 57.5 µM), inactives show at the top dose activity change, negative = inhibition, usual class: inhibitors; 0.37% of 290,000 active; AID 1721; also: potency is read from the fitted curve at half-maximal effect; % is scaled to controls: 0 for no effect and ±100 for the full control effect
Target sequence (Q27686 whole entry, looked up): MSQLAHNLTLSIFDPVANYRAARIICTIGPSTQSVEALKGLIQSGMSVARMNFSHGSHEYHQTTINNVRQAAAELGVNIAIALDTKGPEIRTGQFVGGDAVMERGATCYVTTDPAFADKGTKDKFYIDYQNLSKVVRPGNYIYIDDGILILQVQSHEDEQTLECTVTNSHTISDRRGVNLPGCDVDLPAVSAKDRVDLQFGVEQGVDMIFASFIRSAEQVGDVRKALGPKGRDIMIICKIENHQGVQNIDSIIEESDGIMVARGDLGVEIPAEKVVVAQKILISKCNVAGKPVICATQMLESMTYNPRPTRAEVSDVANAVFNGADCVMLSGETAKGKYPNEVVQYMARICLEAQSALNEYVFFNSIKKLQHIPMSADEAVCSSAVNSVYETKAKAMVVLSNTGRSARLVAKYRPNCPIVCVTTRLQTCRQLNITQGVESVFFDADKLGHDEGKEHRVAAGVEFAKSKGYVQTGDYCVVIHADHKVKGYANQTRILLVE
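In 50 mM imidazole pH 7.2 with 7 mM MgCl2, LmPK (0.1 nM) turned over PEP (0.5 mM) and ADP (0.1 mM) for 1 h at room temperature. Luciferase read-out of ATP.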
Shiga toxin inh: blocks Shiga toxin action in Vero cells; Vero cells, Shiga toxin protein synthesis inhibition reporter; inhibition, % at 38.7 µM; 9.2% of 290,000 active; in the data active = inhibition mostly above about 28%, no sharp cut-off; inactive = mostly below about 43%; also: 0% is about no effect
Pf growth 48h: inhibits P. falciparum growth in the first generation, 48 h | 5.9% of 310,000 active | P. falciparum luciferase growth in erythrocytes, 48 h | Potency, µM (doses to about 28.7 µM), without a hit: at the highest dose activity change, negative = inhibition, most hits filed as inhibitors | AID 504832; also: potency is read from the fitted curve at half-maximal effect; % is scaled to controls: 0 for no effect and ±100 for the full control effect
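Compounds are pin-transferred into medium, infected erythrocytes (2% hematocrit, 0.1% parasitemia final) are added, and plates sit one parasite generation at 37 C in 5% CO2. Detection reagent is then added and luminescence measured.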
Pf growth 96h: P. falciparum growth inhibition at 96 hour, primary screen for plastid delayed-death inhibitors | Potency, µM (highest dose often 28.7 µM), inactives show at the top dose activity change, negative = inhibition, usual class: inhibitors | P. falciparum luciferase reporter growth, 96 h | 6.9% of 320,000 active; also: potency is read from the fitted curve at half-maximal effect; % is scaled to controls: 0 for no effect and ±100 for the full control effect
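P. falciparum expressing integrated firefly luciferase, in erythrocytes at 2% hematocrit, 0.05% parasitemia, incubated with compounds 96 h at 37 C, 5% CO2. Growth inhibition read as loss of luminescence; two-generation exposure targets delayed-death apicoplast inhibitors.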
Active calls of the source: *; i = inactive; ? = inconclusive; . = no result shown; + = active, no number; [ ] = remark or other dose. Unless noted, calls follow the shape of the dose curve; as a rule, active = well fitted inhibition curve with a large enough effect; inconclusive = small, poorly fitted or top-dose-only effect, or another doubt; inactive = no such curve, though single readings can be large or run the other way.

SMILES | Cycloheximide cs | LmPK inh | Shiga toxin inh | Pf growth 48h | Pf growth 96h
O=C1CSC(c2ccccc2[N+](=O)[O-])N1c1ccccc1 (centres undefined) | 1.5 | 10.8% | -6.3 | 21.1% | -23.5%
CCn1nccc1C(=O)Nc1ccc(Cl)cn1 | 59.9* | 28.2µM* | 70.2* | . | 34.7%
CCCC(=O)Nc1nc(C)c(-c2csc(Nc3ccccc3OC)n2)s1 | -4.0 | 0.9% | -5.2 | ? | 13.1µM*
COC(CNC(=O)c1ccc(CS(=O)(=O)c2ccccc2)o1)OC | -5.2 | 6.3% | -7.2 | 2.5% | ?
COc1cc(/C=N/NC(=O)c2cccc(S(=O)(=O)N3CCCC3)c2)cc(OC)c1O | . | . | . | 5.1% | 12.6%
CCCCN1C(=O)C(=O)N(CC(=O)c2cc(C)n(-c3cc(C)on3)c2C)C1=O | . | . | . | 10.4µM* | ?
CC(=O)Nc1ccc(C(=O)NCCc2ccccc2)cc1 | 59.6* | -1.3% | 61.5* | 77.3% | -14.7%
O=C(NCc1c(O)ccc2ccccc12)c1ccccc1 | 2.1 | -3.0% | 10.9 | ? | 10.4µM*
COc1ccc(N(CC(=O)NCc2ccccc2OC)S(=O)(=O)c2ccccc2)cc1 | -6.4 | 5.1% | -11.4 | -28.2% | ?
O=C1C(Cc2ccc3[nH]ccc3c2)NC(=S)N1c1ccccc1 (centres undefined) | 1.9 | 0.3% | -6.4 | 10.2% | 20.8%
COc1cccc(C(=O)Nc2ccc(C(=O)O)cc2)c1 | -1.1 | ? | 21.5 | 23.0% | ?
COc1ccc(NC(=O)CN2CCCC(C)C2)c([N+](=O)[O-])c1 (centres undefined) | 17.3* | 1.0% | 31.8* | -12.6% | 102.5%
O=C(/C=C/c1ccc(F)cc1)N1CCN(c2ccccn2)CC1 | 15.2 | -0.3% | + | -4.4% | 35.6%
C#CCOC(=O)CCCC(=O)NCCCCCCCC | -3.3 | 10.1% | -6.1 | 21.3% | 124.3%
CCCN(CCC)CCNc1c(NC2CCN(C(=O)OCC)CC2)c(=O)c1=O | -2.6 | 4.1% | 0.2 | . | ?
O=C(/C=C/c1ccc(F)cc1)N1CCc2ccccc2C1 | . | . | . | 63.2% | 37.8%
CSc1ccc(/C=N/n2nnnc2N)cc1 | 27.1* | 0.2% | 24.5 | 69.6% | 2.4%
COC(=O)c1sc(NC(=O)C2c3ccccc3Oc3ccccc32)c(C(=O)OC)c1C | 6.5 | 3.0% | 10.3 | 1.65µM* | 10.4µM*
Cc1ccc(F)cc1NC(=O)c1sc2ncn(CC(=O)N3CCN(c4ccccn4)CC3)c(=O)c2c1C | -1.8 | -4.1% | -7.5 | 12.1% | 14.7µM*
Cc1nc(N=C(N)N)nc2ccccc12 | 7.8 | 2.9% | -3.9 | ? | 5.6%
COc1ccc(O[C@H]2C=C[C@@H](c3ccccc3)O[C@@H]2COC(=O)CC/C(C)=N/O[C@@H](C)CN2CCCCc3nc(C)c(C)cc32)cc1 | -3.8 | 5.1% | -11.2 | 5.86µM* | 8.28µM*
O=C(COc1cccc(NC(=O)c2ccco2)c1)c1ccc(F)cc1 | 14.6* | 1.6% | 24.9* | -21.2% | .
CS(=O)(=O)N1CCN(c2ccc([N+](=O)[O-])c(NCc3cccnc3)c2)CC1 | 2.1 | 0.8% | 3.2 | 1.4% | 1.4%
COc1ccccc1N1CCN(Cc2ccccc2)CC1 | 2.9 | 4.9% | . | ? | -3.7%
COC(=O)c1sccc1NC(=O)Nc1ccc(F)cc1F | 9.7 | -10.4% | -7.7 | -1.9% | 11.7µM*
SMILES | Cycloheximide cs | LmPK inh | Shiga toxin inh | Pf growth 48h | Pf growth 96h
COc1ccc(Cn2nnnc2C(c2cccs2)N2CCN(c3ccc([N+](=O)[O-])cc3)CC2)cc1 (centres undefined) | -2.0 | -0.1% | -1.0 | 10.4µM* | ?
COc1ccccc1CN1CC(C(=O)NCc2cccnc2)CC1=O (centres undefined) | -1.9 | -2.1% | -11.1 | 15.1% | 2.08µM*
COc1ccc(-c2cc3c(=O)n(CC(=O)N4CCCCC4)ncn3n2)cc1 | -1.5 | 1.6% | 4.4 | 52.2% | 13.9%
O=C(COc1cc2oc(=O)c3c(c2cc1Cl)CCCC3)N1C[C@H]2C[C@@H](C1)c1cccc(=O)n1C2 | -1.4 | -4.1% | 14.0 | 29.5% | ?
O=C(O)COn1c(-c2ccccc2)nc2ccc(Cl)cc21 | 21.5* | -7.8% | 39.7 | 0.8% | 32.0%
Cc1cccc(NC(=O)c2c(O)c3ccccc3n(C)c2=O)c1 | 24.9* | -0.2% | . | 125.4% | -11.2%
CN1CC(c2ccccc2Cl)C2(COc3ccccc3C2=O)C12C(=O)Nc1ccccc12 (centres undefined) | 16.1* | 8.4% | 55.3 | ? | ?
O=C(c1ccco1)n1c(=S)nc2ccccn21 | 68.1* | 14.1µM* | 115.3* | 108.0% | 0.6%
COc1ccc(CNCC2COc3ccccc3O2)cc1 (centres undefined) | 21.7* | 0.8% | 27.5 | 11.1% | 30.4%
Cc1ccc(Nc2nc(N)nc(CSc3nccn3C)n2)cc1 | 51.7* | -4.2% | 68.8* | 132.8% | .
COc1ccc(CC(=O)Nc2ccc3nc(SC)sc3c2)cc1OC | -1.5 | 1.5% | 41.5 | -18.4% | ?
COc1cccc(/C=C2\NC(=O)NC2=O)c1O | 24.3 | 1.3% | 40.6* | 75.7% | 0.928µM*
CCOc1ccc(C2CC(c3cccc(OC)c3OC)n3nnnc3N2)cc1Cl (centres undefined) | -3.0 | 8.5% | -12.3 | 11.7µM* | 5.5%
Cc1nnsc1C(=O)Nc1ccc(Cl)cc1Cl | -0.6 | -4.6% | -12.1 | 3.9% | 0.0%
CSc1nc2ccccc2n1CC(=O)Nc1ccccc1 | -3.2 | 1.1% | 20.7 | 0.7% | 115.2%
CCOc1cccc(C(=O)Nc2ccc(N(CC)CC)cc2)c1 | 16.4 | -1.5% | 15.3 | 17.8% | ?
COc1ccc(NC(=O)c2cccc(N3C(=O)C4CCC(C)CC4C3=O)c2)c(OC)c1 (centres undefined) | -1.4 | 0.0% | 5.2 | 3.2% | 9.4%
Cc1[nH]c2ccccc2c1C(c1ccccn1)c1c(C)[nH]c2ccccc12 | 11.8 | 1.4% | 13.8 | 9.28µM* | .
COc1ccc([C@H]2CC(=O)C=C(c3cc4ccccc4c4ccccc34)C2)cc1 | . | . | . | 7.3% | ?
CCOC(=O)c1c(NC(=S)Nc2ccccc2)sc2c1CCN(CC)C2 | 1.7 | 0.1% | 5.5 | 6.57µM* | 58.4%
O=C(c1ccc(Cl)s1)N1CCN(c2ncccn2)CC1 | 0.9 | 3.3% | -6.5 | 31.0% | -21.1%
CN(C)/C=C/C1=C([N+](=O)[O-])C(c2cccc([N+](=O)[O-])c2)NC(=O)N1 (centres undefined) | -1.1 | 5.6% | -8.2 | 5.1% | 11.6%
O=C(CN1C(=O)S/C(=C\C=C\c2ccccc2)C1=O)Nc1ccc(O)cc1 | 71.7* | 5.3% | 65.5* | 24.6% | -15.8%
Cc1ccc(NC(=O)N(C)c2ccccc2)cc1 | 17.1* | 0.7% | 48.0* | 4.5%[0.00184 µM] | ?
CC(=O)Nc1ccc(NC(=O)c2ccccc2CCc2ccccc2)cc1 | 3.1 | -2.5% | -10.0 | -12.6% | 18.2%
COc1ccccc1C1/C(=C(\O)c2ccc3c(c2)OCCO3)C(=O)C(=O)N1CCCn1ccnc1 (centres undefined) | 31.7* | 0.2% | 72.5* | 2.5% | 7.0%
O=C(O)[C@H]1CCCN1 | -4.8 | . | 0.3 | . | .
Cc1nn(CSc2c(F)c(F)c(F)c(F)c2F)c(C)c1[N+](=O)[O-] | . | . | . | -24.7% | 6.9%
Cc1ccc(C(=O)Nc2nnc(C)s2)cc1 | 27.3* | -3.9% | 63.9* | i | 0.8%

Assay outcomes as filed in PubChem BioAssay.
